# Source: PubChem
# Compounds with a hit are over-represented: about 9% of the library has one in this group of screens.
# BAZ2B block = qHTS Assay for Inhibitors of BAZ2B. AID 504333, 2011. Bromodomain adjacent to zinc finger domain protein 2B (Homo sapiens), Q9UIF8. AlphaScreen BAZ2B-H3K14Ac peptide displacement. Potency, µM (highest dose often 114 µM), inactives show at the top dose activity change, negative = inhibition, most hits filed as inhibitors. hit rate 4.4% among 360,000; also: % is scaled to controls: 0 for no effect and ±100 for the full control effect; nearly all actives have a fitted effect of over 60% in size
#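 Multi-concentration screen (max 110 uM) measuring displacement of acetylated histone H3 peptide from BAZ2B by AlphaScreen, using 50 nM protein, 50 nM peptide and 10 ug/mL streptavidin donor plus Ni-chelate acceptor beads.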
# JMJD2A Tudor = qHTS Assay for Inhibitors of JMJD2A-Tudor Domain. Lysine-specific demethylase 4A (Homo sapiens), O75164. AlphaScreen JMJD2A-Tudor / H3K4me3 peptide binding. Potency, µM (highest dose often 114 µM), without a hit: at the highest dose activity change, negative = inhibition, actives largely listed as inhibitors. hit rate 4.4% among 390,000. AID 504339, 2011; also: % is scaled to controls: 0 for no effect and ±100 for the full control effect; nearly all actives have a fitted effect of over 50% in size
# Target sequence (O75164 whole entry, looked up, the tested form may be a part): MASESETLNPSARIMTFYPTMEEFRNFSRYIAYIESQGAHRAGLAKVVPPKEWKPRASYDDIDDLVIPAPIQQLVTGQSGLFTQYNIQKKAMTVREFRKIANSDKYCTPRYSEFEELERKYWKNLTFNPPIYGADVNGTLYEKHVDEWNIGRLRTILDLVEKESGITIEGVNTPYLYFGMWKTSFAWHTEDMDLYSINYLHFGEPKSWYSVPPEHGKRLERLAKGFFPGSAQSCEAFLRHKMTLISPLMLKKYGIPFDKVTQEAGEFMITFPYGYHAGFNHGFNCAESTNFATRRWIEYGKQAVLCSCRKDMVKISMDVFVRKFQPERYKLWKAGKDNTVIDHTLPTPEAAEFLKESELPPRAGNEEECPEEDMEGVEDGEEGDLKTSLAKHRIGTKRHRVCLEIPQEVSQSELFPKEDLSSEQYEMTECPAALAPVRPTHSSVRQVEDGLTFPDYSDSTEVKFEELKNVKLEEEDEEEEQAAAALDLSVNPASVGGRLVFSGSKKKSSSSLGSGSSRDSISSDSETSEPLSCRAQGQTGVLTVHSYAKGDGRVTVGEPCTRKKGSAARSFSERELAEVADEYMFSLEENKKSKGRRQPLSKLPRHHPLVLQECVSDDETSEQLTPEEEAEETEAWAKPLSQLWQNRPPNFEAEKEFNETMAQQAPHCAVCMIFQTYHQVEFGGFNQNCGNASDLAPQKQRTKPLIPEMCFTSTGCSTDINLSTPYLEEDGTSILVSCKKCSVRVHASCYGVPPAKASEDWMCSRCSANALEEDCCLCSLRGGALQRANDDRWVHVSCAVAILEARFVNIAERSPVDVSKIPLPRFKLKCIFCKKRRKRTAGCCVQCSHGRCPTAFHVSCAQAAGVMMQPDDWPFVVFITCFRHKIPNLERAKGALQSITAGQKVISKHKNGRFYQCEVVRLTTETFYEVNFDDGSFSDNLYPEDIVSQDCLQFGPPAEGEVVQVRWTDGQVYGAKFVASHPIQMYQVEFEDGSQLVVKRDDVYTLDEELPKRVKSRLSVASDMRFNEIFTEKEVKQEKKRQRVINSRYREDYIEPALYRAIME
# 12-LOX inh = Primary qHTS assay for inhibitors of human arachidonate 12S-lipoxygenase (ALOX12): Round 2 | AID 1671190, 2021 | purified 12hLO, xylenol orange hydroperoxide absorbance | Potency, µM (titrated, usually from 108 µM), inactives show at the highest dose activity change, negative = inhibition, actives largely listed as inhibitors | Polyunsaturated fatty acid lipoxygenase ALOX12 (Homo sapiens), P18054 | hit rate 1.1% among 580,000; also: % is scaled to controls: 0 for no effect and ±100 for the full control effect
#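 Purified human 12hLO (150 nM final) in 25 mM Hepes, 0.01% Triton X-100, pH 7.0 was preincubated 15 min at room temperature with compound. Then 40 uM arachidonic acid was added, 30 min. Hydroperoxide was read by Fe-XO absorbance ratio 573/405 nm.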
# G9a block = qHTS Assay for Inhibitors of Histone Lysine Methyltransferase G9a; Potency, µM (titrated, usually from 102 µM), for inactives: at the highest dose activity, negative = inhibition, hits mostly inhibitors; hit rate 8.8% among 350,000; Histone-lysine N-methyltransferase EHMT2 (Homo sapiens), Q96KQ7; G9a H3K9 monomethylation, AlphaScreen, 2 h; also: % is scaled to controls: 0 for no effect and ±100 for the full control effect; nearly all actives have a fitted effect of over 75% in size
#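 Quantitative HTS format: methyltransferase activity on a biotin-tagged H3K9 peptide is measured by AlphaScreen, using a rabbit anti-monomethyl-H3K9 antibody with streptavidin donor and anti-IgG acceptor beads. Final levels are 20 nM enzyme, 500 nM peptide, 20 uM SAM; 2 h RT.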
# HP1b binding inh = HTS for Inhibitors of HP1-beta Chromodomain Interactions with Methylated Histone Tails. Potency, µM (titrated, usually from 114 µM), for the others: at the top dose activity change, negative = inhibition, most hits filed as inhibitors. AlphaScreen HP1-beta / biotin-H3K9me3 peptide binding. hit rate 0.56% among 390,000; also: nearly all actives have a fitted effect of over 70% in size
#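 AlphaScreen: HP1-beta (50 nM) preformed 30 min with biotin-H3(1-18)K9me3 peptide (50 nM) in PBS pH 7.4, 0.01% Tween-20. Compound added for 30 min at RT, then streptavidin donor/nickel chelate acceptor beads (10 ug/mL) for 30 min.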
# PLK1 PBD block = qHTS for Inhibitors of PLK1-PDB (polo-like kinase 1 - polo-box domain): Primary Screen. Serine/threonine-protein kinase PLK1 (Homo sapiens), P53350. Plk1 PBD binding of FITC phosphopeptide, fluorescence polarization. Potency, µM, inactives show max response, negative = inhibition, hits mostly inhibitors. hit rate 2.8% among 360,000. AID 720504, 2013; also: series mostly up to about 57 µM; % is scaled to controls: 0 for no effect and ±100 for the full control effect; nearly all actives have a fitted effect of over 65% in size
# * hit, by the source's call; i = inactive; ? = inconclusive; . = not tested or not shown; ! = not confirmed by another sample; [ ] = another dose, or the depositor's remark. Calls follow the shape of the dose curve; as a rule, active = well fitted curve in the direction sought with a large enough effect; inconclusive = small, poorly fitted or top-dose-only effect, or another doubt; inactive = no such curve, though single readings can be large; an effect the other way counts as inactive or inconclusive. Potency is read from the fitted curve at half-maximal effect.
SMILES,BAZ2B block,JMJD2A Tudor,12-LOX inh,G9a block,HP1b binding inh,PLK1 PBD block
CC(C)NC(=O)CCCOc1ccc(Cl)cc1Cl,-4%,-5%,-17%,14%,31%,-6%
Cc1cc(C(F)(F)F)n2nc(C(=O)O)c(Cl)c2n1,-5%,-13%,45µM*,9%[59 µM],22%,-2%
COc1ccc(OC)c(Nc2nc(N(C)c3ccccc3)nc(N)c2[N+](=O)[O-])c1,?,?,6%,35µM*,-17%,-3%
COc1ccc(N2CCN(C(=O)c3cc(-c4ccc(F)cc4)[nH]c3C)CC2)cc1,45µM*,45µM*,0%,45µM*,?,-7%
Cn1c2cc(S(C)=O)sc2c2cnn(Cc3cccc(N)c3)c(=O)c21 (stereo not given),.,-23%,-6%[57.4 µM],.,.,.
O=C(Nc1cccc(F)c1)N1CCC2(CC1)CCN(C(=O)c1cccc(F)c1)CC2,.,.,5%[57.4 µM],0%[12.7 µM],.,.
Nc1ccc(N(c2ccccc2)c2ccc(N)cc2)cc1,25µM*,16µM*,-17%,1.3µM*,40µM*,-8%
CCC(NC(=O)C1CC1)c1ccc(C)cc1 (stereo not given),.,.,5µM*,.,.,.
CC1CCN(C(=O)CCc2ccc(Oc3cc([N+](=O)[O-])cc([N+](=O)[O-])c3)cc2)CC1,28µM*,13µM*,-26%,?,45µM*,-14%
CCOc1c(Cl)cc(C(=O)N(Cc2ccc(N(C)C)cc2)Cc2ccco2)cc1Cl,13µM*,13µM*,-25%,?,-24%,.
Cc1ccc(NC(=O)Cn2nnc(C(=O)NCCc3ccccc3)c2N)c(C)c1,?,11µM*,.,-13%[59 µM],13%,6µM*
O=C(c1ccc(OC2CCN(C(=O)c3ccco3)CC2)nc1)N1CCOCC1,.,.,39%,.,.,.
ClCc1csc(-c2ccc(Cl)cc2)n1,8%,52%,?,8%,140%,-15%
CCCS(=O)(=O)c1c(S(=O)(=O)CCC)c2c(N)cccn2c1C(=O)c1ccc(F)cc1,?,?,?,?,23%,-20%
COc1cccc(C(=O)N2CCC3(CC2)NC(=O)N(Cc2ccc(F)cc2)C3=O)c1,.,.,9%,.,.,.
NC(=O)COC(=O)c1ccc(Cl)c(S(=O)(=O)N(Cc2ccccc2)c2ccc(Cl)cc2)c1,-1%,?,-10%,?,-10%,-4%
COc1ccc(NC(=O)C2(C)CCN2Cc2ccc(OC(C)C)cc2)cc1OC (stereo not given),.,.,9%,.,.,3%
OCC1CN(Cc2nccs2)CCC12CCN(Cc1cnc[nH]1)CC2 (stereo not given),.,.,51%,.,.,.
COc1ccc(S(=O)(=O)Nc2c(C(=O)O)[nH]c3ccccc23)cc1,-18%,-27%,?,45µM*,72%,-26%
CCCC(=O)Nc1nnc(S(=O)(=O)N(C)Cc2ccco2)s1,?,?,.,?,-13%[57 µM],27µM*
O=c1c2c3c(sc2n2cnnc2n1-c1ccccc1)N(Cc1ccccc1)CCC3,-33%,?,.,13µM*,5%,30µM*
Cc1sc(N)nc1-c1cccs1,-11%,-21%[57.1 µM],0%,?,-10%,?
CCNC(=O)CC1C(=O)N(c2ccc(F)cc2)C(=O)N1Cc1ccccn1 (stereo not given),-4%,?,-2%,.,-6%,27µM*
CCc1ccc(C(=O)c2cn(CC(=O)Nc3ccc(F)cc3)c3cc4c(cc3c2=O)OCO4)cc1,?,?,-25%,1%[59 µM],51%,.
COc1ccc(CNC(=O)c2cccc3c2C(=O)N(c2ccc(OC)cc2)C3)cc1,.,.,-24%,.,.,.
SMILES,BAZ2B block,JMJD2A Tudor,12-LOX inh,G9a block,HP1b binding inh,PLK1 PBD block
CC1CCN(S(=O)(=O)c2ccc3c(c2)CCC(=O)N3CC(=O)Nc2cccc(C#N)c2)CC1,50µM*,-32%,6%,3%[12.7 µM],-21%,.
CC(C)C[C@H](NC(=O)N1CCn2c1nc1ccccc12)C(=O)N[C@@H](C(=O)O)c1ccccc1,-7%,-6%,10%,41%,48%,-1%
Cc1nc(-c2ccc(O)c(O)c2)cs1,-36%,4µM*,7.1µM*,1.4µM*,?,?
COc1ccc(NC(=O)c2cc(-c3ccco3)nc3ccccc23)cc1,.,?,?,.,-6%,-9%
CCCc1c(O)nc(SCC(=O)O)[nH]c1=O,-32%,?,0%,.,35%,19µM*
CN(C)CCN=Cc1c(O)n(Cc2ccccc2)c(=O)c2ccccc12,-32%,-22%,7%,56µM*,-6%,-3%
Nc1cc(C(F)(F)F)ccc1Nc1ccccc1,50µM*,-23%,?,-51%,-15%,-14%
CCn1c2ccccc2c2cc(Nc3cc(C)nc4ncnn34)ccc21,-30%,?,0%,45µM*,-5%,-8%
O=C(Nc1ccc2c(c1)OCO2)c1cnc2n(c1=O)CCS2,11%,-12%,-6%,?,25%,-10%
CN(C)CCn1c(=S)[nH]c2ccccc2c1=O,-1%,50µM*,?,?,?,1%
Cc1ccc(N2C(=O)CS(=O)(=O)C23C(=O)N(C)c2ccccc23)cc1F (stereo not given),6%[57.1 µM],-10%,?,13µM*,17%,.
O=C1CCCc2c1cc(-c1ccccc1)n2-c1ccccc1,25µM*,40µM*,11%,45µM*,?,-13%
CC(=O)c1ccc(N2CCN(CC(=O)Nc3ccc(N4CCOCC4)cc3)CC2)cc1,-14%,.,.,-6%,.,.
CCN(CC)C(=O)Cn1cc(SCC(=O)Nc2cc(C)on2)c2ccccc21,-12%,89µM*,-15%,-7%,14%,?
O=C(CN1CCOCC1)NC1C2CC3CC(C2)CC1C3 (stereo not given),7%,-3%,0%[57.4 µM],-4%[2.33 µM],34%,-6%
COc1cccc(OC)c1C(=O)NC(=S)Nc1cc(-c2nc3ccccc3[nH]2)ccc1Cl,-11%,-36%,?,?,?,9.5µM*
